Results published in PubChem BioAssay (Tox21).
Values without a mark were called inactive. Inconclusive results are not listed. Entries that show only a call come without a potency. Active and inactive are the calls of the source. Unless noted, the call rests on the fitted dose curve; in most records, active means well fitted curve in the direction sought with a large enough effect in the repeat runs; inconclusive means weak or mixed curves; inactive means no such curve, though single readings can be large; an effect the other way counts as inactive or inconclusive.

How the values were obtained:
[1] = qHTS assay for small molecule agonists of the p53 signaling pathway (AID 651631; calls by dose curve; further: nearly all actives have a fitted effect of over 15% in size; further: potency means the concentration at half of the fitted maximal effect)
Method in brief: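 p53RE-bla HCT-116 cells; compounds 16 h, 37 °C; LiveBLAzer B/G FRET substrate 2 h RT; fluorescence intensity read-out, qHTS format.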

[2] = qHTS assay to test for compound auto fluorescence at 590 nm (red) in HepG2 cells (AID 720674)
Method in brief: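 Intrinsic compound fluorescence in the red window (Ex/Em 540/590 nm) is measured in attached HepG2 cells exposed for 1 hr, DMSO vehicle as baseline, benchmarked to Rose Bengal sodium.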

[3] = qHTS assay to test for compound auto fluorescence at 535 nm (green) in HepG2 cells (AID 720675); further: potency means the concentration at half of the fitted maximal effect
[4] = qHTS assay to test for compound auto fluorescence at 460 nm (blue) in HEK293 cells (AID 720678)
Method in brief: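 Measured: blue fluorescence (Ex 405/Em 460 nm) of compound-treated HEK293 cells, incubated overnight at 37C with 5% CO2 and scaled to triamterene equivalents.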

[5] = qHTS assay to test for compound auto fluorescence at 590 nm (red) in HEK293 cells (AID 720679); further: potency means the concentration at half of the fitted maximal effect
Method in brief: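 Using HEK293 cells at 2,000 per well, the screen added 23 nL of each compound after cell attachment and incubated overnight (37C, 5% CO2). The plate reader then captured red-label fluorescence, Ex/Em 540/590nm.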

[6] = qHTS assay for small molecule agonists of the p53 signaling pathway - cell viability (AID 651633; calls by dose curve; further: nearly all actives have a fitted effect of over 30% in size; further: potency means the concentration at half of the fitted maximal effect)
Method in brief: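 p53RE-bla cells, seeded at 4,000 per well and rested 5 h at 37 C/5% CO2, received compounds in DMSO for 16 h at 37 C. CellTiter-Glo was then added, and luminescence was read after 30 min at room temperature to gauge cytotoxicity.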

[7] = qHTS assay for small molecules that induce genotoxicity in human embryonic kidney cells expressing luciferase-tagged ATAD5 - cell viability (AID 651634; calls by dose curve; further: nearly all actives have a fitted effect of over 25% in size; further: potency means the concentration at half of the fitted maximal effect)
Method in brief: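 Live-cell protease activity (CellTiter-Fluor, fluorescence) indicates viability. HEK293T cells with luciferase-tagged ATAD5; 15.5 hr compound treatment at 37C.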

[8] = qHTS assay for small molecule disruptors of the mitochondrial membrane potential - cell viability (AID 720634; calls by dose curve; further: nearly all actives have a fitted effect of over 20% in size; further: potency means the concentration at half of the fitted maximal effect)
Method in brief: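 Human hepatoma HepG2 cells were treated for 1 hr with test chemicals, then given m-MPI dye and CellTiter-Glo. Cell viability reflects luminescence proportional to cellular ATP.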

[9] = qHTS assay for small molecules that induce genotoxicity in human embryonic kidney cells expressing luciferase-tagged ATAD5 (AID 651632); further: nearly all actives have a fitted effect of over 15% in size
Method in brief: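 Genotoxicity read-out via ATAD5-luciferase: HEK293T cells, 16 hr compound incubation at 37C, Amplite detection.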

[10] = qHTS assay for small molecule disruptors of the mitochondrial membrane potential (AID 720635); further: potency means the concentration at half of the fitted maximal effect
Method in brief: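 HepG2 cells (2,000/well) attached overnight at 37C, then took compound for 1 hr at 37C, 5% CO2. Mito-MPS dye was added for 30 min; fluorescence was read at 490/535 nm (monomers) and 540/590 nm (aggregates).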
Tags describe the fitted curve by direction and shape or compound fluorescence and quenching.

Row | Structure (SMILES) | Potency [1] | Potency [2] | Potency [3] | outcome [4] | Potency [5] | Potency [6] | Potency [7] | Potency [8] | Potency [9] | Potency [10]
1 | COc1ccc(-c2nc3ccc(C4=NNC(=O)CC4C)cc3[nH]2)cc1 (stereo not given) | 11.9 µM (active) | inactive | inactive | inactive | inactive |  |  |  |  | 
2 | CCN(CC)CCNc1ccc(CNC=O)c2sc3ccc(OC)cc3c(=O)c12 | 6.86 µM (active) | inactive |  | inactive | inactive | inactive | 4.86 µM (active) | inactive |  | 
3 | CC(C)(C)Cl |  | inactive | inactive | inactive | inactive | inactive | inactive | inactive | inactive | inactive
4 | CCC(Cl)CCC(Cl)C(Cl)CC(Cl)C(Cl)C(Cl)CCl (stereo not given) |  | inactive | inactive | inactive | inactive | inactive | inactive | inactive | inactive | 
5 | CN1CCC(=C2c3ccccc3Sc3ccccc32)CC1 |  | inactive | inactive | inactive | inactive | 29.8 µM (active) | 26.6 µM (active) | inactive | inactive | 
6 | CN1CCC(N(Cc2cccs2)c2ccccc2)CC1 |  | inactive |  | inactive | inactive | inactive | inactive | inactive | inactive | 
7 | COCC(C)OC(C)=O (stereo not given) |  | inactive | inactive | inactive | inactive | inactive | inactive | inactive | inactive | inactive
8 | CCOc1ccc(O)cc1 | inactive | inactive | inactive | inactive | inactive | inactive |  |  |  | inactive
9 | NC(N)=NCCC[C@H](N)C(=O)O |  | inactive |  | inactive | inactive | inactive | inactive | inactive | inactive | inactive
10 | CCCn1cnc2c1c(=O)n(CCCCC(C)=O)c(=O)n2C | inactive |  | inactive | inactive | inactive |  |  | inactive |  | inactive
11 | CC(=O)[O][Al] | inactive | inactive |  | inactive | inactive |  | inactive | inactive |  | 
12 | O=[N+]([O-])c1cccc(S(=O)(=O)O)c1 | inactive | inactive | inactive | inactive | inactive |  |  |  | inactive | 
13 | O=CC1CC=CCC1 (stereo not given) | inactive | inactive |  | inactive | inactive |  |  | inactive | inactive | inactive
14 | COc1ccnc(CS(=O)c2nc3ccc(OC(F)F)cc3[nH]2)c1OC (stereo not given) |  |  | inactive | inactive | inactive | inactive | inactive | inactive | inactive | 
15 | CCC(C)O (stereo not given) | inactive | inactive | inactive |  | inactive |  | inactive | inactive |  | 
16 | C=CC(=O)OCCOc1ccccc1 | 68.5 µM (active) | inactive | inactive | inactive | inactive |  | inactive | inactive |  | 
17 | C=C(C)C(=O)OCCO |  | inactive | inactive | inactive | inactive | inactive | inactive | inactive | inactive | inactive
18 | NCCCN1CCOCC1 |  | inactive | inactive | inactive | inactive | inactive | inactive | inactive | inactive | 
19 | CC(C)(C)OCC1CO1 (stereo not given) |  | inactive | inactive | inactive | inactive | inactive | inactive | inactive | inactive | inactive
20 | CCC(CC)Nc1ccc(C)c(C)c1 |  | inactive | inactive | inactive | inactive | inactive | inactive | inactive | inactive | 
21 | CCCCO | inactive | inactive | inactive | inactive | inactive | inactive | inactive | inactive |  | inactive
22 | S=C([S-])NCCNC(=S)[S-].[Mn+2] |  | inactive | inactive | inactive | inactive | inactive | inactive | inactive | inactive | 
23 | Cc1cc(N)c2cc(NC(=O)Nc3ccc4nc(C)cc(N)c4c3)ccc2n1 | inactive |  | inactive | inactive | inactive |  |  | inactive |  | 22.1 µM (active)
24 | CCN(CC)c1ccc2c(-c3ccccc3C(=O)O)c3ccc(=[N+](CC)CC)cc-3oc2c1 | inactive |  | 31.6 µM (active) | inactive | 1.12 µM [fluorescent] (active) |  |  | inactive | inactive | 
25 | CCCCCCCCCCCCN1CCCCCC1=O |  | inactive | inactive | inactive | inactive | 15.4 µM (active) | 61.1 µM (active) | 27.3 µM (active) | inactive | 27.3 µM (active)
